# Source: PubChem (The Scripps Research Institute Molecular Screening Center)
# Rows were chosen to be rich in hits. Some 2% of all compounds tested hit in one or more screens of this group.
# LYPLA2 inh: LYPLA2 (human) inhibition in PME1 counter-screen; AID 2177; recombinant LYPLA2, FP-Rh probe fluorescence polarization; hit rate 0.38% among 320,000; O95372; inhibition, % at 5.9 µM;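 active = inhibition above the screen-wide mean plus 3 SD, limit set per campaign, cut at about 26% in these data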;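 also: 0% = LYPLA2 with DMSO and 100% = wells lacking LYPLA2 enzyme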
# PREPL inhibitor: inhibits the human prolyl oligopeptidase-like enzyme; inhibition, % at 5.96 µM; recombinant PREPL, fluorescence polarization activity-based probe; Q4J6C6; hit rate 0.68% among 320,000; AID 2751; in the data active = inhibition above about 43%;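 also: 0% = enzyme with DMSO and 100% = wells lacking enzyme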
# LYPLA1 counter: counter-screen for PME1 inhibitors: inhibitors of human LYPLA1. O75608. recombinant LYPLA1, FP-Rh probe fluorescence polarization. inhibition, % at 5.9 µM. hit rate 0.16% among 320,000. AID 2174;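 active = inhibition above the mean of all tested compounds plus 3 SD, set per campaign, cut at about 14% in these data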;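 also: inhibitors block serine hydrolase probe labeling of LYPLA1 so polarization falls; 0% = enzyme with DMSO and 100% = wells lacking LYPLA1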
# Target sequence (O75608 whole entry, looked up): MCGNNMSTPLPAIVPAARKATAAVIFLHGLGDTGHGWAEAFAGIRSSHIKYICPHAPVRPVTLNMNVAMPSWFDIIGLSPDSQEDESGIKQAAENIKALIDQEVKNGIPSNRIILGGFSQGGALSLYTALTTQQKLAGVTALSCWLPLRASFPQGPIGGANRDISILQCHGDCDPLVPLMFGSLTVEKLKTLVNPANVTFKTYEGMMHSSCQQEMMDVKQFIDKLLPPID
# GSTO1 counter: GSTO1 inhibition, counter-screen for RBBP9 inhibitors; recombinant GSTO1, activity-based probe fluorescence polarization; inhibition, % at 5.96 µM; hit rate 1.1% among 300,000;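 active = inhibition above the campaign mean inhibition plus 3 SD, cut at about 35% in these data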;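 also: 0% = GSTO1-1 with DMSO and 100% = wells lacking GSTO1-1 enzyme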
# PME-1 inh: blocks human protein phosphatase methylesterase 1 | hit rate 0.53% among 320,000 | inhibition, % at 5.9 µM | Q9Y570 | recombinant PME-1, FP-Rh probe fluorescence polarization;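 active = inhibition above the campaign mean of all compounds plus 3 SD, cut at about 26% in these data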;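 also: competitive labeling of PME-1 active site by serine hydrolase directed probe; 0% = PME-1 with DMSO and 100% = wells lacking PME-1 enzyme; inhibitors block probe labeling so polarization falls and inhibition rises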
# Target sequence (Q9Y570 whole entry, looked up): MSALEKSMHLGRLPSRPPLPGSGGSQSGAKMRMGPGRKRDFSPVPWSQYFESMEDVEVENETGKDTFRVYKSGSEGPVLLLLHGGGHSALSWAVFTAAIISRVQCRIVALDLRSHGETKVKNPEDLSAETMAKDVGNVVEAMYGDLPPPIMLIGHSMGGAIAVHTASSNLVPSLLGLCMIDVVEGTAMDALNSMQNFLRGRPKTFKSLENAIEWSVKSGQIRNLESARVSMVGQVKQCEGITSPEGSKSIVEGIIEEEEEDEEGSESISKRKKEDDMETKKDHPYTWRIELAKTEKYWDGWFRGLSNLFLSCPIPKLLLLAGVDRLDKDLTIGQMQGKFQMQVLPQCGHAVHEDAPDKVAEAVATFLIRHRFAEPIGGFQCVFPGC
# Fam108B inh: Fam108B inhibition, counter-screen for RBBP9 inhibitors | recombinant Fam108B, FP-Rh probe fluorescence polarization | hit rate 0.33% among 300,000 | inhibition, % at 9.51 µM;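 active = inhibition above the screen mean inhibition plus 3 SD, computed separately per campaign, cut at about 18% in these data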;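 also: inhibitors lower polarization as less probe binds the enzyme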
# LYPLA2 conf: counter-screen for PME1 inhibitors: confirmation of human LYPLA2 inhibitors. shares compounds with LYPLA2 inh. recombinant LYPLA2, FP-Rh probe fluorescence polarization. inhibition, % at 5.9 µM. hit rate 72% among 1,100. AID 2232;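 active = mean inhibition across replicates above the hit cutoff set in the primary screen, cut at about 26% in these data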;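 also: blocked labeling of the enzyme by serine hydrolase FP-Rh probe lowers polarization; 0% = enzyme with DMSO and 100% = wells lacking LYPLA2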
# LYPLA2 gel ABPP: LYPLA2 (human) inhibition, late stage results. inhibition, % at 20 µM. shares compounds with LYPLA2 inh. rhLYPLA2 in mouse brain proteome, gel ABPP FP-Rh. hit rate 30% among 150;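 active = inhibition of LYPLA2 enzyme probe labeling above about 50%, limit read from the data; inactive = inhibition below that limit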;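 also: loss of FP-Rh probe labeling of the LYPLA2 gel band measured as band density; 0% = DMSO only control band and 100% = blank gel background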
# Numbers without * were called inactive; nt = not tested or not shown.
SMILES,LYPLA2 inh,PREPL inhibitor,LYPLA1 counter,GSTO1 counter,PME-1 inh,Fam108B inh,LYPLA2 conf,others
S=C(NCCCN1CCOCC1)Nc1ccc(Cl)cc1,27*,9,1,8,-1,4,-5,
CN=C1SC(CC(=O)Nc2ccc(F)cc2F)C(=O)N1/N=C(\C)c1cccc(OCC(=O)O)c1 (centres undefined),26*,38,-1,7,5,2,25,
CN(C)c1nc(N)c([N+](=O)[O-])c(NCCO)n1,0,-4,-2,0,0,-1,nt,
O=C(CSc1ncn[nH]1)Nc1ncc(C(F)(F)F)cc1Cl,-2,2,-1,-7,3,-5,nt,
C#CC(=O)N(c1ccc(OC)cc1OC)C(C(=O)NC1CCCC1)c1cccs1 (centres undefined),-4,10,2,15,-4,0,nt,
O=C(NC1CCSc2ccccc21)c1cccc([N+](=O)[O-])c1 (centres undefined),-1,7,-3,6,6,-4,nt,
COc1ccc(NC(=O)CN(C)CC(=O)NCC(=O)Nc2ccc(F)cc2)cc1,2,11,1,6,-2,3,nt,
CCCCCCN1CC(=O)N2Cc3[nH]c4ccccc4c3C[C@H]2C1=O,58*,12,-1,-1,4,0,58*,LYPLA2 gel ABPP=35
CC(C)c1ccc(NC2CCCN(C(=O)c3cccs3)C2)cc1 (centres undefined),1,7,4,2,-3,2,nt,
Cc1ccc(-n2c(C)nnc2SCC(=O)NC2CCCC2)cc1,-2,6,2,5,3,-2,nt,
O=C(NCCc1cscn1)C1CCC(=O)N(Cc2ccc(Cl)cc2)C1 (centres undefined),-2,3,-3,3,2,1,nt,
C=CC[C@H](CC(=O)N(CCO)Cc1ccccc1)C(=O)N[C@H](COC(=O)[C@@H](CC=C)CC(=O)OC(C)(C)C)Cc1c[nH]c2ccccc12,nt,0,nt,nt,nt,nt,nt,
CO/N=C/c1ccc(N2CCN(C(=O)c3cccc(C(F)(F)F)c3)CC2)c([N+](=O)[O-])c1,88*,-21,5,2,0,-3,86*,
COc1ccc2c(c1)C(=O)[C@@H](O)[C@H](c1ccc(OC)c(Br)c1)O2,70*,16,2,4,1,-5,70*,LYPLA2 gel ABPP=63*
CCOC(=O)c1ccc(NC(=O)c2ccc3c(c2)C(=O)N(Cc2cccnc2)C3=O)cc1,41*,12,3,13,-12,3,47*,
CCOC(=O)c1ccc(N2C(=O)c3n[nH]c(C)c3C2c2ccc(OC)cc2)cc1 (centres undefined),5,-17,11,-4,2,-1,nt,
C/C(=N\Nc1nc(-c2ccccn2)nc2ccccc12)c1ccc(F)cc1,-1,2,-1,-1,-6,-1,nt,
Cc1ccc(S(=O)(=O)NNC(=O)c2ccc3ccccc3n2)cc1,2,-17,1,5,-2,2,nt,
O=[N+]([O-])c1ccc(Oc2cccc(F)c2)c2ccncc12,43*,33,6,12,5,-1,44*,
O=C(O)CC1NC(=S)N(c2ccccc2)C1=O (centres undefined),-2,18,0,3,2,-1,nt,
O=C(NC(=S)N1CCN(c2ccc(C(F)(F)F)cc2[N+](=O)[O-])CC1)c1cccs1,36*,4,-1,6,-5,3,30*,
Cc1[nH]n(-c2ccccc2)c(=O)c1N=Nc1ccc(C#N)cc1,-2,-8,0,-1,4,-1,nt,
CN(Cc1nc(-c2ccncc2)no1)S(=O)(=O)c1ccc(Br)cc1,37*,-29,5,0,9,-2,36*,
Clc1cccc(Cl)c1CSc1nnc([C@@H]2CCCN2)o1,8,6,3,3,-4,0,nt,
Fc1ccccc1COc1ccc(/C=N/n2cnnc2)cc1,26*,38,4,-2,8,3,12,
SMILES,LYPLA2 inh,PREPL inhibitor,LYPLA1 counter,GSTO1 counter,PME-1 inh,Fam108B inh,LYPLA2 conf,others
CO/N=C/c1ccc(N2CCN(C(=O)c3ccc(Cl)cc3Cl)CC2)c([N+](=O)[O-])c1,48*,3,2,-4,11,-4,50*,
CCCCCOc1ccc(C(=O)CCC(=O)Nc2ccc(NC(C)=O)cc2)cc1,1,3,-3,-2,-1,-6,nt,
COCCn1c(N)c(C#N)c2nc3ccccc3nc21,3,22,3,27,-1,2,nt,
O=C(NN1CCOCC1)c1ccccc1,-5,16,-1,0,6,4,nt,
Cc1c(Cl)cccc1NC(=O)C1=COCCO1,2,0,1,-3,1,-3,nt,
C=CCNc1nc(C(=O)OCC(=O)Nc2c(Cl)cccc2C(F)(F)F)cs1,8,13,2,0,2,-1,nt,
O=C(Nc1cccc(Oc2ccc(C(=O)O)c(C(=O)O)c2)c1)c1ccc(-c2ccccc2)cc1,54*,-9,-1,-16,-21,-15,40*,
O=C(CCC(=O)NNC(=O)c1ccccc1[N+](=O)[O-])NCc1ccccc1,6,0,0,-2,-2,4,nt,
COC(=O)c1cc(CSc2nc3ccccc3c(=O)n2C)oc1C,9,4,0,-4,-1,2,nt,
N#C/C(=C\c1ccc(OCc2ccc(C(=O)O)cc2)cc1)C(=O)NCc1ccccc1,40*,-7,6,-17,-1,-2,33*,
Cc1cc(C(=O)N2CCCC(N3CCN(c4cccc(C(F)(F)F)c4)CC3)C2)c(C)o1 (centres undefined),31*,11,4,-5,1,-3,41*,
Cc1cc(/C=C2\SC(=O)N(CC(=O)Nc3ccccc3F)C2=O)c(C)n1C,42*,6,-7,5,-8,-2,26*,
CC(C)(C)OC(=O)C[C@H]1C/C=C\C[C@@H](CC(=O)NCCO)C(=O)NC[C@@H](c2ccccc2)OC1=O,nt,2,nt,nt,nt,nt,nt,
CC(=O)c1ccc(N2CCN(C(=O)CCCc3nc4ccccc4s3)CC2)cc1,42*,19,6,0,5,-1,44*,
O=C(NCc1nc(-c2ccc(C(F)(F)F)cc2)no1)Nc1cc(Cl)cc(Cl)c1,-106,-34,-53,-20,-90,-46,nt,
COC(=O)CCC(=O)NNC(=O)C1CC1(c1ccccc1)c1ccccc1 (centres undefined),-4,12,4,4,4,-4,nt,
CC(C)(C)c1ccc(C(=O)N2CCC(C(=O)NC3CCCCCC3)CC2)cc1,48*,-2,0,-2,1,0,54*,LYPLA2 gel ABPP=20
O=C(Nc1cccs1)Nc1c(F)c(F)c(F)c(F)c1F,29*,12,4,6,7,0,30*,
